# Results: ChEMBL document CHEMBL3988442, “University of Dundee, Small-Polar-MMV Screening Library” (2021)
# Hit rate of the full screen: of about 48,000 compounds, about 13,000 (27%) showed an effect of 50% or more. This is one part of the list.
# System: Wolbachia pipientis
# Assay: Anti-Wolbachia Cell-Based Screen
# Format: functional
# Parameters: scale not given: in the data most compounds retested in dose-response had high values
# Settings: 5 µM
row,SMILES,Percent Effect [%]
1,Cc1nc(CN2CCCC(NCc3nc4ccccc4s3)C2)no1 (stereo not drawn),116.1
2,Cc1noc(C)c1C(=O)N1C[C@@H]2CCCO[C@@H]2[C@H](N(C)C)C1,3.092
3,O=C1NC2(Nc3ncccc31)C(=O)Nc1c2ccc(Cl)c1F (stereo not drawn),-11.72
4,O=C(c1scc2c1OCCO2)N1CCC(Cc2cccc(CO)c2)C1 (stereo not drawn),-12.67
5,CN(C)C(=O)[C@@H]1CCO[C@@H]2CCN(Cc3ccc4c(c3)OCO4)C[C@@H]21.O=C(O)C(F)(F)F,-16.18
6,Cn1cc(N2CCCC(Nc3ccc4c(c3)CCCO4)C2=O)cn1 (stereo not drawn),3.281
7,CN(C)C(=O)N1CCOCC2(CCN(c3ncccn3)C2)C1.O=C(O)C(F)(F)F (stereo not drawn),-1.009
8,CC(C)NC(=O)CN(C)C1CCN(c2ccc(C#N)cn2)CC1,-9.804
9,COC(=O)NC1(C(=O)Nc2ccc(-c3ncc[nH]3)cc2)CCCC1,5.421
10,CCn1cnnc1CNC(=O)N1CCN(CCc2ccccc2)CC1,119.3
11,c1ccc(Cc2nnc(CN3CCCCC3Cn3cncn3)o2)cc1 (stereo not drawn),108.9
12,COc1cccc(-c2noc(-c3ccc(N4CC(N)C4)nc3)n2)c1OC,0.2823
13,COCCNC(=O)C1CCCN1S(=O)(=O)c1sc(=O)[nH]c1C (stereo not drawn),-10.99
14,CC(C)NC(=O)CS(=O)(=O)Cc1cc(Cl)c2c(c1)OCCO2,2.891
15,O=C(c1ccoc1)N1CCC(NCc2ccccc2-n2ccnc2)CC1,2.985
16,Cc1ccnc(N2CCC(NCCOc3ccccc3)CC2)n1,-3.135
17,CC(C)c1noc(CNc2ccccc2CC(=O)N(C)C)n1,6.812
18,COC(=O)CSCc1nc(-c2ccc(Cl)cc2)no1,-16.66
19,Cc1ncncc1C(=O)N1CCCC1c1c(C)nn(C)c1Cl (stereo not drawn),95.8
20,C[C@@H]1CN(C(=O)c2ccccc2F)C[C@]12CCN(CCN(C)C)C2=O,90.27
21,O=C(CN1CCCCC1Cn1cncn1)NCCC1=CCCCC1 (stereo not drawn),-14.45
22,Cc1ccc(S(N)(=O)=O)cc1C(=O)NCC1Cc2ccccc2O1 (stereo not drawn),20.46
23,Cc1cc(C(=O)NCC2OCCc3cn(CC4CC4)nc32)c(C)[nH]1 (stereo not drawn),99.34

row,SMILES,Percent Effect [%]
1,Cc1ccc2cccc(S(=O)(=O)N(C)C3CCCN(C)C3)c2n1 (stereo not drawn),110
2,CN(c1ccc(CNc2c(Cl)cccc2C#N)cc1)S(C)(=O)=O,0.1811
3,COc1c(F)cc(NCC(=O)NC(C)(C#N)C2CC2)cc1F (stereo not drawn),-10.88
4,Cc1nn(C)c(C)c1NC(=O)CNc1cc(C(F)(F)F)ccc1F,-4.216
5,CN(C)C(=O)c1cc(NC(=O)N2CCCC(C(F)(F)F)C2)ccn1 (stereo not drawn),-9.482
6,Cc1ncc(CNC2CCCN(Cc3noc(C4CC4)n3)C2)s1 (stereo not drawn),-12.11
7,Cc1ccc2c(c1)C1(CC2)CCN(c2nncs2)CC1,-2.782
8,CS(=O)(=O)N1CCOCC2(CCN(c3cnccn3)CC2)C1,-8.044
9,CC(Nc1nc2c(cnn2C)c(=O)[nH]1)c1ccccn1 (stereo not drawn),-0.01009
10,N#Cc1cccnc1N[C@@H]1c2ccccc2C[C@@H]1O,4.876
11,CC(C)COCC(NC(=O)CSc1nnc[nH]1)c1ccco1 (stereo not drawn),34.68
12,Cc1ccsc1[C@@H]1CCN(C(=O)CCc2n[nH]c(C)c2C)C[C@H]1O,6.25
13,CC(=O)N1CCCC2(CCN(c3nncs3)C2)C1 (stereo not drawn),-12.49
14,CSCCC(NC(N)=O)C(=O)NCc1c(C)nn(-c2ccccc2)c1C (stereo not drawn),-8.181
15,CNC(=O)C1CCN(c2nc3nc[nH]c(=O)c3s2)CC1,82.12
16,CCCS(=O)(=O)N1CCC(NC(=O)c2cc(C)c(CC)s2)CC1,4.17
17,Cc1ccc2nc(C)c(C)c(C(=O)NCCCn3ccnn3)c2c1,-15.24
18,CC1CCc2sc(C(=O)Nc3cnn(C)c3)cc2C1 (stereo not drawn),18.64
19,CC1CCN(S(=O)(=O)NC2CCCCNC2=O)CC1 (stereo not drawn),36.47
20,Cn1nc2c(cc1=O)CN(CCc1nc3ccccc3c(=O)[nH]1)CC2,5.907
21,Cc1ccccc1N1CC2(CCCCN2CC2CC2)CC1=O.O=C(O)C(F)(F)F (stereo not drawn),0.424
22,COc1cc(CCC(=O)NC2CC2)ccc1OCC(F)(F)F,-6.568
23,CC(C#N)CSc1ccccc1NCC(=O)NC(C1CC1)C1CC1 (stereo not drawn),-11.19

row,SMILES,Percent Effect [%]
1,NC(=O)CC1CCN(C(=O)NCC2(c3ccccc3F)CC2)CC1,3.443
2,Cc1nc(NCC2CCOCC2)cc(C2CCN2S(C)(=O)=O)n1 (stereo not drawn),108.2
3,CCn1ccc(NC(=O)CCc2c(C)noc2C)n1,94.65
4,O=C(NCCNc1cc(N2CCCC2)ncn1)c1cnccn1,10.51
5,Nc1ncc(C(=O)N2CCC(O)(CO)CC2)c(-c2ccccc2)n1,-11.61
6,O=C(NCc1ccccc1OCCO)Nc1ccc2c(c1)CCC2,17.01
7,O=C(c1ccccn1)N1CCC(S(=O)(=O)c2ccccc2)C1 (stereo not drawn),101.3
8,CCOc1ccc(CN2C(=O)CC(C)(C(C)C)C2=O)nc1 (stereo not drawn),-23.31
9,CCc1ccc(CCC(=O)NCc2nnc[nH]2)cc1,9.868
10,CN1CC[C@H]2CN(C(=O)c3ccc4sc5c(c4c3)CCNC5=O)C[C@H]21,3.711
11,CCc1nc(CN2CCCC(Nc3ncnc4ccsc34)C2)no1 (stereo not drawn),25.2
12,O=C(NCc1ccc(Cl)cc1)[C@@H]1Cc2[nH]cnc2CN1CC1CC1,10.78
13,O=C(C1CCOc2ccccc21)N1CCOc2ccc(F)cc21 (stereo not drawn),2.761
14,COc1cccc(-c2cccc(N3CCC(N[C@@H]4CCOC4)CC3)c2)c1,68.86
15,CCNC(=O)C1CCN(Cn2nc(-c3ccccc3)oc2=O)CC1,32.26
16,c1coc(CNc2nnc(Cc3ccsc3)o2)c1,-2.731
17,Cn1nnn(-c2ccc(NS(=O)(=O)c3ccc(F)c(Cl)c3)cc2)c1=O,-5.508
18,Cc1ncsc1C(=O)N1CCN(CCC(C)C)CC1,114
19,Br.Cc1ccc(OCCCSC2=NCCN2)cc1,5.255
20,c1ccc(Cc2noc(-c3ccc(NCC4COCCO4)nc3)n2)cc1 (stereo not drawn),114.1
21,CC1CCCCN1C(=O)c1nc2c(n1C(C)C)CCN(C(=O)C1CC1)C2 (stereo not drawn),-21.18
22,Cc1cnc(C)c(N2CCC3(CCCN(C4CCOCC4)C3=O)C2)n1 (stereo not drawn),106.2
